Where “and” joins values, the source holds several entries; their conditions need not be identical. Identical values can stand only once. Inconclusive results are not listed. Entries that show only a call come without a potency. The source holds several records for some structures; these can differ, active in one and inactive in another. Calls of active or inactive are those of the source. Calls come from the whole dose curve; as a rule, active = well fitted curve in the direction sought with a large enough effect in the repeat runs; inconclusive = weak or mixed curves; inactive = no such curve, though single readings can be large; an effect the other way counts as inactive or inconclusive.
Potency is the fitted concentration of half-maximal effect.

Chain of Luciferin 4-monooxygenase (Photinus pyralis) (P08659 whole entry, looked up): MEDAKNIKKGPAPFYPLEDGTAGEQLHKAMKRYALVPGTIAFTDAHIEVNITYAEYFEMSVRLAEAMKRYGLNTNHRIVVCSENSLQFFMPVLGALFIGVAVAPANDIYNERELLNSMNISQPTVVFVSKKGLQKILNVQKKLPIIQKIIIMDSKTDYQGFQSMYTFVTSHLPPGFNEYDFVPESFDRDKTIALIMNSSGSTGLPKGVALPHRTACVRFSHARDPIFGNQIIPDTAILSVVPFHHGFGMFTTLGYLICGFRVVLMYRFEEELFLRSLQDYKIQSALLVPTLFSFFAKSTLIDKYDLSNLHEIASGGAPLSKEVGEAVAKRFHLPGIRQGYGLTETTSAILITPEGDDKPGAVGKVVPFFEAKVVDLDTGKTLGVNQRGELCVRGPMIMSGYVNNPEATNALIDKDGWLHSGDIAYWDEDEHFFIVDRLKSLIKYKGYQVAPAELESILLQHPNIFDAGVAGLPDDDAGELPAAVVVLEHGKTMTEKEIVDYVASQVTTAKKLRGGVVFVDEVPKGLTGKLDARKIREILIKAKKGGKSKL

System in one experiment: not listed separately
As to the kind of experiment: qHTS assay to identify small molecule antagonists of the estrogen related receptor (ERR) signaling pathway from Tox21 library - cell viability counter screen (AID 1224834). Note: nearly all actives have a fitted effect of over 30% in size. Conditions: ERR reporter cells viability, CellTiter-Fluor, 17.5 h; series mostly up to 92.4 µM; viability change, negative = cytotoxic: at the top concentration. Summed up:
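Counter screen run in ERR cells (2,000 cells/well): cells pre-incubated 6 h, then treated with compounds for 17.5 h at 37 C. Fluorescence was read 30 min after CellTiter-Fluor addition.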
A general note: In qHTS, concentration-response curves come from the screen itself.
For the compound `CC(=O)Oc1ccccc1C(=O)Nc1ncc([N+](=O)[O-])s1`, the Potency was 14 µM (active) and 18.8 µM (active).
Turning to `c1ccc2cc(Nc3ccc(Nc4ccc5ccccc5c4)cc3)ccc2c1`, the Potency entry is “inactive”.
Turning to `CCCCc1oc2ccccc2c1C(=O)c1cc(I)c(OCCN(CC)CC)c(I)c1`, the Potency is 48.9 µM (active) and 29.8 µM (active).
For the compound `Cc1ccc(C)c(O)c1C`, the Potency result is “inactive”.
Same read-out and setting: as for `CC(C)Oc1ccc2c(=O)c(-c3ccccc3)coc2c1`, the entry is “inactive”; as for `OC(CCl)CCl`, “inactive”.
On the same count and under the same terms, the value for `O=C(/C=C/c1ccccc1)OCc1ccccc1` was “inactive”.

Another experiment concerns the target Luciferin 4-monooxygenase (Photinus pyralis) (UniProt P08659). As to the kind of experiment: qHTS assay to identify small molecule inhibitors of firefly luciferase (AID 1224835). Note: nearly all actives have a fitted effect of over 25% in size. Conditions: purified P. pyralis luciferase, luminescence inhibition; series mostly up to 115 µM; activity change, negative = inhibition: at the top concentration. Summed up:
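Quantitative HTS format; KM concentrations of both substrates. Purified P. pyralis FLuc activity quantified from luminescence images.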
Consider `OC[C@H]1O[C@@H]2O[C@H]3[C@H](O)[C@@H](O)[C@@H](O[C@H]4[C@H](O)[C@@H](O)[C@@H](O[C@H]5[C@H](O)[C@@H](O)[C@@H](O[C@H]6[C@H](O)[C@@H](O)[C@@H](O[C@H]7[C@H](O)[C@@H](O)[C@@H](O[C@H]8[C@H](O)[C@@H](O)[C@@H](O[C@H]1[C@H](O)[C@H]2O)O[C@@H]8CO)O[C@@H]7CO)O[C@@H]6CO)O[C@@H]5CO)O[C@@H]4CO)O[C@@H]3CO`, for which the Potency result is “inactive”.
Same read-out and setting: the value for `CCCCC(CC)COCC1CO1` (stereo not drawn) was “inactive”.
Same read-out and setting: the value for `Cc1cccc(C(=O)O)c1` was “inactive”.
On the same count and under the same terms, the value for `O=[N+]([O-])c1ccc2c(c1)Cc1ccccc1-2` was “inactive”.
With `CCCCC/C=C/C=C/C=O`, the “activity change, negative = inhibition” value is -0.876% (inactive).
Take `O=c1oc(=O)c2cc3c(=O)oc(=O)c3cc12`: the Potency result is “inactive”.
Still for that read-out and setting: as for `Cc1c(OCC(F)(F)F)ccnc1CS(=O)c1nc2ccccc2[nH]1` (stereo not drawn), the figure is 35.6 µM (active) and inactive.
`CCC(C)c1ccccc1O` (stereo not drawn): the Potency entry is “inactive”.
`Nc1ncn([C@@H]2O[C@H](CO)[C@@H](O)[C@H]2O)c(=O)n1`: the Potency entry was “inactive”.
For the compound `CC(C)OC(=O)C(C)(C)Oc1ccc(C(=O)c2ccc(Cl)cc2)cc1`, the Potency was 34.7 µM (active).
On the same count and under the same terms, as for `Cc1ccc2c(n1)Oc1ccc(C(C)C(=O)OCC(=O)N(C)C)cc1C2` (stereo not drawn), the figure is 17.4 µM (active) and 15.5 µM (active).
Consider `Brc1cc(Oc2cc(Br)c(Br)c(Br)c2Br)c(Br)c(Br)c1Br`, for which the Potency result was “inactive”.
Still for that read-out and setting: the value for `CCCCOCCOCCOCCO` was “inactive”.
Consider `CCCCC(CC)COP(=O)(OCC(CC)CCCC)OCC(CC)CCCC` (stereo not drawn), for which the Potency result is “inactive”.
Still for that read-out and setting: the value for `CCOC(=O)C(C#N)=C(c1ccccc1)c1ccccc1` was “inactive”.
`CCC(C)CO` (stereo not drawn): the “activity change, negative = inhibition” value is -0.169% (inactive).
For the compound `O=C1OC2(c3cc(Br)c(O)c(Br)c3Oc3c2cc(Br)c(O)c3Br)c2c(Cl)c(Cl)c(Cl)c(Cl)c21`, the Potency is 40 µM (active) and 24.2 µM (active).
Take `CC(CCC(=O)O)(c1ccc(O)cc1)c1ccc(O)cc1`: the Potency entry is “inactive”.
Same read-out and setting: the value for `C[C@]12CC[C@H]3[C@@H](CCC4=CC(=O)CC[C@@]43C)[C@@H]1CC[C@@H]2C(=O)CO` was “inactive”.
On the same count and under the same terms, the value for `Nc1ncnc2nc[nH]c12` was “inactive”; that for `CC(C)OB(OC(C)C)OC(C)C` was “inactive”.
With `C#C[C@]1(O)CC[C@H]2[C@@H]3CCc4cc(OC)ccc4[C@H]3CC[C@@]21C`, the Potency result is “inactive”.
Consider `Clc1nc(Cl)c(Cl)c(Cl)c1Cl`, for which the Potency result was “inactive”.
Take `CCCC(=O)O`: the Potency entry is “inactive”.
Still for that read-out and setting: as for `c1cc(-c2ccncc2)ccn1`, the entry is “inactive”.
Still for that read-out and setting: the value for `C=C(C)C(=O)OCCOC(=O)C(=C)C` was “inactive”.
In the case of `O=C(c1ccccc1)c1ccccc1O`, the “activity change, negative = inhibition” value was -1.61% (inactive).
Regarding `CCCCC(CC)COC(=O)c1ccc(N(C)C)cc1` (stereo not drawn), the Potency result was “inactive”.
On to `CC1=CC2C3CC(C=C3C)C2C1` (stereo not drawn), for which the Potency result is “inactive”.
Regarding `COC(=O)C1=C(C)NC(C)=C(C(=O)OCCN(C)Cc2ccccc2)C1c1cccc([N+](=O)[O-])c1` (stereo not drawn), the Potency entry was “inactive”.
The same measure, in the same setting: as for `CC(=O)Oc1ccccc1C(=O)Nc1ncc([N+](=O)[O-])s1`, the figure is 1.29 µM (active) and 3.09 µM (active); as for `c1ccc2cc(Nc3ccc(Nc4ccc5ccccc5c4)cc3)ccc2c1`, “inactive”; as for `CCCCc1oc2ccccc2c1C(=O)c1cc(I)c(OCCN(CC)CC)c(I)c1`, “inactive”.
`Cc1ccc(C)c(O)c1C`: the Potency entry is “inactive”.
Regarding `CC(C)Oc1ccc2c(=O)c(-c3ccccc3)coc2c1`, the Potency was 1.38 µM (active) and 1.55 µM (active).
Same read-out and setting: the value for `OC(CCl)CCl` was “inactive”; that for `Cn1cnc([N+](=O)[O-])c1Sc1ncnc2nc[nH]c12` was “inactive”.
`O=C(/C=C/c1ccccc1)OCc1ccccc1`: the Potency is 17.8 µM (active) and 9.77 µM (active).

System in the next experiment: not listed separately
As to the kind of experiment: qHTS assay to identify small molecule agonists of the constitutive androstane receptor (CAR) signaling pathway - cell viability counter screen (AID 1224836). Note: nearly all actives have a fitted effect of over 45% in size. To be noted: HepG2-CYP2B6-hCAR viability, CellTiter-Fluor, 23 h, PK11195 added to every well; series mostly up to 92.4 µM; viability change, negative = cytotoxic: at the top concentration. The method, boiled down:
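HepG2-CYP2B6-hCAR, 2500 cells/well, 4 h pre-incubation; cpd 15 conc + PK11195 0.75 uM final; 23 h, 37 C/5% CO2; CellTiter-Fluor, fluorescence.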
Turning to `OC[C@H]1O[C@@H]2O[C@H]3[C@H](O)[C@@H](O)[C@@H](O[C@H]4[C@H](O)[C@@H](O)[C@@H](O[C@H]5[C@H](O)[C@@H](O)[C@@H](O[C@H]6[C@H](O)[C@@H](O)[C@@H](O[C@H]7[C@H](O)[C@@H](O)[C@@H](O[C@H]8[C@H](O)[C@@H](O)[C@@H](O[C@H]1[C@H](O)[C@H]2O)O[C@@H]8CO)O[C@@H]7CO)O[C@@H]6CO)O[C@@H]5CO)O[C@@H]4CO)O[C@@H]3CO`, the Potency result was “inactive”.
For the compound `CCCCC(CC)COCC1CO1` (stereo not drawn), the Potency result is “inactive”.
Same read-out and setting: as for `Cc1cccc(C(=O)O)c1`, the entry is “inactive”.
For the compound `O=[N+]([O-])c1ccc2c(c1)Cc1ccccc1-2`, the Potency result is “inactive”.
Regarding `CCCCC/C=C/C=C/C=O`, the Potency result is “inactive”.
Same read-out and setting: the value for `O=c1oc(=O)c2cc3c(=O)oc(=O)c3cc12` was “inactive”; that for `Cc1c(OCC(F)(F)F)ccnc1CS(=O)c1nc2ccccc2[nH]1` (stereo not drawn) was “inactive”; that for `CCC(C)c1ccccc1O` (stereo not drawn) was “inactive”.
For `Nc1ncn([C@@H]2O[C@H](CO)[C@@H](O)[C@H]2O)c(=O)n1`, the Potency is 5.96 µM (active).
Turning to `CC(C)OC(=O)C(C)(C)Oc1ccc(C(=O)c2ccc(Cl)cc2)cc1`, the Potency result was “inactive”.
For `Cc1ccc2c(n1)Oc1ccc(C(C)C(=O)OCC(=O)N(C)C)cc1C2` (stereo not drawn), the Potency result is “inactive”.
For the compound `Brc1cc(Oc2cc(Br)c(Br)c(Br)c2Br)c(Br)c(Br)c1Br`, the Potency result was “inactive”.
Same read-out and setting: as for `CCCCOCCOCCOCCO`, the entry is “inactive”; as for `CCCCC(CC)COP(=O)(OCC(CC)CCCC)OCC(CC)CCCC` (stereo not drawn), “inactive”.
On the same count and under the same terms, the value for `CCOC(=O)C(C#N)=C(c1ccccc1)c1ccccc1` was “inactive”.
`CC(C(=O)O)c1cccc(C(=O)c2ccccc2)c1` (stereo not drawn): the Potency entry was “inactive”.
Regarding `CCC(C)CO` (stereo not drawn), the Potency result is “inactive”.
The same measure, in the same setting: as for `O=C1OC2(c3cc(Br)c(O)c(Br)c3Oc3c2cc(Br)c(O)c3Br)c2c(Cl)c(Cl)c(Cl)c(Cl)c21`, the figure is 13.7 µM (active) and 37.1 µM (active); as for `CC(CCC(=O)O)(c1ccc(O)cc1)c1ccc(O)cc1`, “inactive”; as for `C[C@]12CC[C@H]3[C@@H](CCC4=CC(=O)CC[C@@]43C)[C@@H]1CC[C@@H]2C(=O)CO`, “inactive”.
Consider `Nc1ncnc2nc[nH]c12`, for which the Potency result is “inactive”.
`CC(C)OB(OC(C)C)OC(C)C`: the Potency result was “inactive”.
With `C#C[C@]1(O)CC[C@H]2[C@@H]3CCc4cc(OC)ccc4[C@H]3CC[C@@]21C`, the Potency result was “inactive”.
The same measure, in the same setting: as for `Clc1nc(Cl)c(Cl)c(Cl)c1Cl`, the entry is “inactive”; as for `CCCC(=O)O`, “inactive”.
For `c1cc(-c2ccncc2)ccn1`, the Potency entry was “inactive”.
For the compound `C=C(C)C(=O)OCCOC(=O)C(=C)C`, the Potency entry is “inactive”.
Turning to `O=C(c1ccccc1)c1ccccc1O`, the Potency result is “inactive”.
Same read-out and setting: as for `CCCCC(CC)COC(=O)c1ccc(N(C)C)cc1` (stereo not drawn), the entry is “inactive”; as for `CC1=CC2C3CC(C=C3C)C2C1` (stereo not drawn), “inactive”; as for `COC(=O)C1=C(C)NC(C)=C(C(=O)OCCN(C)Cc2ccccc2)C1c1cccc([N+](=O)[O-])c1` (stereo not drawn), 48.3 µM (active).
Same read-out and setting: as for `CC(=O)Oc1ccccc1C(=O)Nc1ncc([N+](=O)[O-])s1`, the figure is 19.7 µM (active) and 21.1 µM (active); as for `c1ccc2cc(Nc3ccc(Nc4ccc5ccccc5c4)cc3)ccc2c1`, “inactive”; as for `Cc1ccc(C)c(O)c1C`, “inactive”.
Take `CC(C)Oc1ccc2c(=O)c(-c3ccccc3)coc2c1`: the Potency entry is “inactive”.
The same measure, in the same setting: the value for `OC(CCl)CCl` was “inactive”.
On to `Cn1cnc([N+](=O)[O-])c1Sc1ncnc2nc[nH]c12`, for which the Potency is 6.82 µM (active).
Still for that read-out and setting: the value for `O=C(/C=C/c1ccccc1)OCc1ccccc1` was “inactive”.

The values are drawn from PubChem BioAssay (Tox21).
